# Compound activity deposited in PubChem BioAssay by The Scripps Research Institute Molecular Screening Center.
# Hits are enriched below; roughly 4.1% of the tested compounds scored in any of these assays.
# hcDAF12 agonist = H. contortus DAF-12 activation, primary screen; 1.4% of 370,000 active; HEK293 hcDAF-12 lit1-tk-luc reporter, luminescence; 0% DMSO, 100% Δ7-dafachronic acid; activation, % at 6.8 µM;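 active means activation above the mean of all tested compounds plus 3 SD, cut at about 5.5% in these data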;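 further: 100% = response to 3 µM Δ7-dafachronic acid high control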
# DAX1 inh-1 = inhibitors of DAX1 repression of SF-1 activated StAR promoter; 1.1% of 370,000 active; HEK293T StAR-luciferase reporter, SF-1/DAX-1 repression relief; inhibition, % at 6.8 µM; AID 652010;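 active means inhibition above the mean over all tested compounds plus 3 SD, cut at about 3.6% in these data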;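 further: 0% = DAX-1 cells with DMSO and 100% = cells lacking DAX-1 with DMSO; higher inhibition means more luminescence from relief of DAX-1 repression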
# DAX1 inh-2 = NR0B1 (DAX1) inhibition. HEK293 Gal4-DAX1 luciferase reporter, luminescence. inhibition, % at 6.75 µM. AID 504766. 0.99% of 340,000 active;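 active means inhibition above the mean over all tested compounds plus 3 SD, cut at about 4.2% in these data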;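 further: 0% = DAX1-transfected cells with DMSO and 100% = empty-vector control cells with DMSO; inhibition shows as a rise in luminescence from relieved DAX1 repression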
# Target sequence (P51843 207-470 limits assumed): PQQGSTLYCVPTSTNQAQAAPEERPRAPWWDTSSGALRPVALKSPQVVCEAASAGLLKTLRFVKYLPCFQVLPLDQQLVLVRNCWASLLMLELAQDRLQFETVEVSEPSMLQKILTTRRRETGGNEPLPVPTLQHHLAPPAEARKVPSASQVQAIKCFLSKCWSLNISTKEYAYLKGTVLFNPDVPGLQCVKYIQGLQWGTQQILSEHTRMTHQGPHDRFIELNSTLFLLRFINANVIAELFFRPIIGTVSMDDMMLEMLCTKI
# hgDAF12 agonist = activates the H. glycines DAF-12 receptor ligand-binding domain | HEK293 GAL4-hgDAF12 UAS-luciferase reporter, agonist luminescence; normalized to butyrate control | activation, % at 6.8 µM | 1.8% of 370,000 active | AID 687014;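 active means activation above a cutoff set at the mean of all screened compounds plus 3 SD, cut at about 10% in these data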;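 further: 0% = DMSO wells and 100% = sodium butyrate wells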
# ssDAF12 agonist = S. stercoralis DAF-12 activation, primary screen. HEK293 ssDAF-12/GRIP1 lit1-tk-luc reporter, luminescence; % of 3 µM dafachronic acid response. activation, % at 6.8 µM. 1% of 370,000 active;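 active means activation above the mean over all tested compounds plus 3 SD, cut at about 0.9% in these data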;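 further: 0% = DMSO-only wells and 100% = 3 µM delta7-dafachronic acid wells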
# LXRb hcDAF ctr = counter-screen for hcDAF-12 agonists: agonists of human LXR-beta; shares compounds with hcDAF12 agonist; HEK293 Gal4-LXR tk-luc reporter, luminescence, 24 h; normalized: DMSO 0%, positive control 100%; activation, % at 6.8 µM; 3,400 tested, under 10 active; AID 743027;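 active means mean percent activation of the reporter above a cutoff set as the average over tested compounds plus their standard deviation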
# hcDAF12 ag = hcDAF-12 agonism, confirmation assay; shares compounds with hcDAF12 agonist; HEK293 hcDAF-12 lit1-tk-luc reporter, luminescence; % of Δ7-dafachronic acid response; activation, % at 6.8 µM; 61% of 3,400 active; AID 743032;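 active means mean activation across triplicate tests above the threshold derived from the earlier primary screen, cut at about 5.5% in these data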;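 further: 0% = DMSO only wells and 100% = 3 µM Δ7-dafachronic acid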
# Numbers without * were called inactive; . = no result shown.
SMILES,hcDAF12 agonist,DAX1 inh-1,DAX1 inh-2,hgDAF12 agonist,ssDAF12 agonist,LXRb hcDAF ctr,hcDAF12 ag
O=C(O)c1ccccc1C=NN=C1c2ccccc2-c2ccccc21,2.2,-0.2,0.7,1.1,0.2,.,.
CC1(C)CC(=O)C=C(C#CC2CC2)C1,-0.8,0.7,.,4.0,-0.9,.,.
O=C(NC(=S)Nc1nc2ccccc2s1)c1cccs1,13.1*,2.4,5.1*,8.7,0.8,1.2,16.6*
COc1ccc(C2OCCNC3C2C(=O)N(Cc2ccc(OC)cc2OC)C3Cc2ccccc2)cc1 (stereo not drawn),-2.2,.,.,-0.7,-1.6,.,.
CCOC(=O)C1=C(C)NC2=C(C(=O)CCC2)C1c1coc2ccccc2c1=O (stereo not drawn),6.8*,-0.1,0.2,4.8,-0.8,-0.2,4.5
Cc1cccc(C)c1NC(=O)/C(C#N)=C/c1ccc(-c2ccc(C(=O)O)cc2)o1,7.0*,1.4,4.3*,8.1,0.0,0.7,5.2
CCOc1ccc(-n2c(SCC(=O)Nc3ccc(S(=O)(=O)Nc4cc(C)nc(C)n4)cc3)nnc2-c2ccco2)cc1,-0.8,0.5,.,-0.9,-0.8,.,.
CC(=O)Nc1cc(-c2ccccc2)cn2c(-c3ccc(F)c(Cl)c3)cnc12,0.5,-0.2,.,-0.9,-1.4,.,.
CC(C)(C)c1ccc(C(=O)NCCC(=O)N2CCCC2)cc1,7.0*,1.7,3.0,12.3*,0.4,0.9,4.9
C=CCN(CC=C)C[C@@H]1CSCCS(=O)(=O)N1,0.0,0.9,.,-0.1,-0.1,.,.
Cc1[nH]c2ccccc2c1C1=NNC(=Nc2ccc(F)cc2)SC1,7.1*,-1.2,4.4*,-0.2,-0.5,-0.2,0.8
Cc1ccc2cc3cc(C(=O)NC4CC4)oc3nc2c1,-0.7,2.6,0.1,4.0,-0.9,.,.
NC(=O)CSc1nnc(CNc2ccc(F)cc2)n1CC1CCCO1 (stereo not drawn),-1.0,-0.5,-0.7,1.3,-0.3,.,.
O=c1c2ccccc2cnn1Cc1n[nH]c(=S)n1-c1ccc(Cl)cc1,-1.4,-0.4,0.7,0.0,-0.9,.,.
CCCCN(C)CCCNC(=O)c1cc(Nc2ccc(OC)c(OC)c2)nc2ccccc12,7.8*,1.2,-0.1,0.6,0.4,-0.2,1.1
COc1n[nH]c(C(=O)Nc2nc3ccccc3s2)c1[N+](=O)[O-],8.0*,1.5,3.0,10.0,0.2,0.4,6.1*
O=c1oc2ccccc2cc1-c1nc2ccccc2o1,8.8*,3.1,2.5,8.8,1.0*,1.1,6.3*
COC(=O)CSc1nnc(-c2n[nH]c3c2CCC3)n1N,-0.4,0.5,.,0.2,-1.1,.,.
O=C(Nc1ccccn1)c1onc2c1CCCC2,8.0*,2.1,-3.4,6.4,-0.1,0.5,5.8*
CC(C)C(=O)Nc1c(-c2ccccc2)c(=O)c2ccccc2n1C,1.8,0.4,0.9,-0.1,-1.8,.,.
CCCNC(=O)c1cc(S(=O)(=O)N2CCCCC2)ccc1N1CCOCC1,-0.2,0.4,-0.4,3.8,-1.2,.,.
C[C@@H]1CN([C@@H](C)CO)C(=O)c2cc(NC(=O)c3ccncc3)ccc2O[C@@H](C)CCCCO[C@@H]1CN(C)C(=O)Cc1ccccc1,0.7,0.0,0.4,1.4,0.2,.,.
Cc1ccc(-c2cc(C#N)c3n(c2=O)CCC3)cc1,-1.0,-0.4,.,-1.1,-1.2,.,.
CC(C)(C)c1ccc(C2(C)NC(=O)NC2=O)cc1 (stereo not drawn),8.7*,-0.4,2.1,0.6,-0.8,-0.2,2.1
CC[C@H]1C=C[C@@H](C(=O)NS(=O)(=O)c2ccc(C)cc2)N(C(C)=O)C1,-0.6,-0.8,.,-1.9,-1.1,.,.
SMILES,hcDAF12 agonist,DAX1 inh-1,DAX1 inh-2,hgDAF12 agonist,ssDAF12 agonist,LXRb hcDAF ctr,hcDAF12 ag
CC(=O)Nc1cccc(N/C=C(\C=O)c2nc3ccccc3o2)c1,9.6*,0.9,2.0,6.9,1.0*,0.4,9.4*
Cc1ccc(-c2c(NC(=O)c3ccccc3)nc3ncccn23)cc1,1.0,0.2,.,2.4,-1.2,.,.
CCCCn1c(N)c(N(CC(C)C)C(=O)c2oc3ccc(OCC)cc3c2C)c(=O)[nH]c1=O,1.3,-1.6,0.4,-2.6,-1.3,.,.
NC(=O)C1CCCN(C(=S)Nc2cccc3ccccc23)C1 (stereo not drawn),7.7*,0.6,0.7,2.2,0.1,-0.3,0.2
O=C(N/N=C/c1cn(-c2ccccc2)nc1-c1cc2ccccc2o1)c1cccnc1,8.6*,0.7,0.4,3.5,1.2*,1.2,11.3*
CN=c1scc(C)n1/N=C/c1ccc(O)cc1O,7.6*,3.6*,-2.5,6.3,0.7,1.9,6.6*
COc1ccc(/C=N/N2C(C)CCCC2C)cc1O (stereo not drawn),8.1*,0.7,-0.1,2.0,0.9*,0.3,7.4*
Nc1cccn2c(-c3ccc(Cl)c(Cl)c3)cnc12,9.5*,4.0*,3.5,9.6,1.1*,1.4,13.2*
Cn1c(COc2ccccc2)nnc1SCC(=O)Nc1ccc(S(=O)(=O)Nc2nccs2)cc1,-2.0,-0.2,.,0.1,-1.3,.,.
C=CCN1C(=O)[C@@H](CC(=O)NCc2ccccc2)[C@]2(C(=O)OCC)CCCCC/C=C/12,-0.9,-0.5,.,1.9,-1.2,.,.
CC(C)CNS(=O)(=O)/C=C/c1ccc(F)cc1CNC(=O)OC(C)(C)C,-2.9,-1.4,.,1.1,-2.0,.,.
N#C/C(=C\c1ccccc1OCC(=O)O)c1nc2ccccc2[nH]1,7.8*,0.6,2.2,5.5,0.3,-0.2,3.6
CCS/C(N)=N/N=C/c1cc(C)ccc1O,7.9*,2.8,0.4,7.4,0.7,1.7,6.2*
C=CCOn1c(=O)c(-c2cc3ccccc3o2)[n+]([O-])c2ccccc21,11.1*,2.4,1.6,12.0*,1.8*,0.4,5.5
Cc1ccc(-c2c(C(=O)NC3CCCC3)oc(=O)c3ccccc23)cc1,-1.7,-0.7,.,-1.4,-1.7,.,.
CN(C)c1nc(C(=O)Nc2ccccc2)nc(N(C)C)n1,6.7*,0.1,0.6,1.0,-1.1,-0.3,1.3
COc1ccc(C(=O)N2CCN(CCNC(=O)C(=O)Nc3ccc(F)cc3)CC2)cc1,-0.2,-0.1,0.5,-0.9,-1.3,.,.
Nc1cccc(CCc2nc3cc4ccccc4cc3[nH]2)c1,12.1*,-0.3,1.7,12.5*,0.2,1.4,8.7*
Cc1cccc(/C(N)=N/OC(=O)c2cccc3ccccc23)c1,7.0*,2.5,2.1,4.8,0.9*,0.3,6.3*
COc1ccc(/C=C2\C(=O)NC(=S)N2C(=O)c2ccc(C)cc2)cc1,7.4*,2.0,0.9,8.0,-0.4,-0.3,0.8
